# A selection: hits, their analogues and other compounds. The true share with any hit is near 8%.
# Marburg entry = qHTS for Inhibitors of binding or entry into cells for Marburg Virus | Marburg virus pseudotype entry/binding inhibition, cell-based | hit rate 6.5% among 18,000 | Potency, µM (highest dose often 49.2 µM), inactives show at the highest dose activity change, negative = inhibition, hits mostly inhibitors | AID 720532, 2013
# LASV entry inh = qHTS for Inhibitors of binding or entry into cells for Lassa Virus; hit rate 4.1% among 18,000; Lassa virus pseudotyped entry inhibition, cell-based qHTS; AID 720533, 2013; Potency, µM (series often up to 49.2 µM), for inactives: top-dose activity change, negative = inhibition, most hits filed as inhibitors
# An asterisk follows results filed as active; ? = inconclusive; . = not tested or not shown; ! = not confirmed by another sample; [ ] = remark or other dose. The call rests on the fitted dose curve; tested in HEK293 cells. On the % scale 0 is the no-effect control and ±100 the full control effect; potency means the concentration at half of the fitted maximal effect.
SMILES,Marburg entry,LASV entry inh
O=C(c1cccs1)N1C[C@@H](O)[C@@H](n2cc(C3CC3)nn2)C[C@@H]1c1ccccc1,-21%,13%
CC(=O)[C@@]1(O)[C@H](O)CC2C3CCC4CC(O)CC[C@]4(C)C3CC[C@@]21C (some centres not stated),24%,-3%
C[C@H]1O[C@@H](O[C@H]2CC[C@@]3(C)[C@H](CC[C@@H]4[C@@H]3C[C@@H](O)[C@]3(C)[C@@H](C5=CC(=O)OC5)CC[C@]43O)C2)C[C@H](O)[C@@H]1O[C@H]1C[C@H](O)[C@H](O[C@H]2C[C@H](O)[C@H](O[C@@H]3O[C@H](CO)[C@@H](O)[C@H](O)[C@H]3O)[C@@H](C)O2)[C@@H](C)O1,0.28µM*,0.35µM*
O=C(C=Cc1ccc2c(c1)OCO2)c1ccc(F)cc1,-9%[8.59 µM],3%[8.59 µM]
C/C=C/C/C=C/CCC(=O)[C@H]1O[C@H]1C(N)=O,16µM*,16µM*
COC(=O)C1=C(C)N(Cc2ccccc2)C(=NCC(C)C)NC1c1ccc(Br)cc1 (configuration not stated),5%[8.59 µM],-1%[8.59 µM]
COc1ccc2cc3[n+](cc2c1OC)CCc1cc2c(cc1-3)OCO2,10µM*!,11µM*!
N[C@@H](Cc1ccc(O)cc1)C(=O)O,11%,-8%
COCCN1C(=O)NC(CCc2ccccc2)C(C(=O)OC)=C1C (configuration not stated),72%[8.59 µM],6%[8.59 µM]
Cc1nn(-c2ccc(F)cc2)c(C)c1CNC(=O)c1ccc(-n2cc(NC(=O)c3ccoc3)cn2)cc1,21%,5%
COc1cccc([C@H]2Oc3ccc(OC)cc3C(=NOCC[C@@H]3C=C[C@H](OC(C)=O)[C@@H](COC(C)=O)O3)[C@H]2O)c1,-24%[8.59 µM],.
Cc1nc(-c2ccc(-c3ccc(C(=O)N4CCc5cc6c(cc54)C4(CCN(C)CC4)CO6)cc3)c(C)c2)no1,10µM*,28µM*
CN(C)[C@H](Cc1ccccc1)c1ccccc1,2%,-1%
NS(=O)(=O)c1ccc(N=Nc2c(O)[nH]c3ccc(-c4cnco4)cc23)cc1,36%,?
CC[C@@H](C)[C@H]1O[C@]2(CC[C@@H]1C)C[C@@H]1C[C@H](C/C=C(/C)[C@H](O[C@@H]3C[C@H](OC)[C@H](O[C@@H]4C[C@H](OC)[C@@H](O)[C@H](C)O4)[C@H](C)O3)[C@@H](C)/C=C\C=C3CO[C@@H]4[C@H](O)C(C)=C[C@@H](C(=O)O1)[C@]34O)O2 (tested in a mixture with another compound),-4%,?
Cc1cnc(-n2ncc(C(=O)NCCCc3ccncc3)c2C)nc1-c1ccc(F)cc1,20µM*,-12%
CC1=C[C@@H](C)O[C@@]2(C1)C(=O)Nc1cccc(Br)c12,1%[8.59 µM],-37%[8.59 µM]
CN(C)CCCc1cc(C(=O)Nc2ccc(-c3ccncc3)cc2)ccc1O,6.3µM*,35µM*!
CC/C(=C(/CC)c1ccc(O)cc1)c1ccc(O)cc1,?,3.5µM*
CCOC(=O)CN1C(=O)NC(c2cccc(C(F)(F)F)c2)C(C(C)=O)=C1C (configuration not stated),31%[8.59 µM],7%[8.59 µM]
CC(C)(C)[C@]1(O)CCN2C[C@H]3c4ccccc4CCc4cccc(c43)[C@@H]2C1,11µM*,?
CCN1C(=NCc2cccc(C(F)(F)F)c2)NC(c2ccccc2)C(C(=O)OC)=C1C (configuration not stated),?,5%[8.59 µM]
CCN(CC)CCCN(c1ccccc1)C1Cc2ccccc2C1,3.5µM*,8.9µM*
COC(=O)CC=C1c2ccc3c(c2[C@@H](OC)[C@@H]1C)OCO3,-6%[8.59 µM],-2%[8.59 µM]
NC(Cc1ccc(O)c(O)c1)C(=O)O (configuration not stated),1.6µM*,-25%
SMILES,Marburg entry,LASV entry inh
C#Cc1ccccc1C[C@]1(C(=O)OC)C=C[C@H](C)[C@@H](c2ccccc2Br)N1C(=O)C(F)(F)F,7%[8.59 µM],0%[8.59 µM]
COc1cc(C2c3cc4c(cc3C(OC3OC5COC(C)O[C@@H]5C(O)C3O)C3COC(=O)C23)OCO4)cc(OC)c1O (some centres not stated),1.1µM*,?
COc1cc(C(NC(=O)C(F)(F)F)c2cc3ccccc3o2)cc(OC)c1OC (configuration not stated),5%[8.59 µM],.
COc1cccc([C@@H]2NC(=O)CC=C[C@H](C)[C@H](c3cccc(OC)c3)NC(=O)CC=C[C@H]2C)c1,16%[8.59 µM],5%[8.59 µM]
C=CCN1c2ccc(Br)cc2C(O)CS1(=O)=O (configuration not stated),?,28%
COCC=CC1=CC2=CC(=O)C(C)(OC(=O)c3cnc4ccccc4n3)C(=O)C2=CN1CCCCO (configuration not stated),46%[8.59 µM],6%[8.59 µM]
Cc1ccc(C(=O)NC2CC2)cc1-c1ccc2[nH]ncc2c1,-9%,.
COc1cccc2c1[C@H](C=Cc1ccccc1)[C@@H]([C@H](O)CN=[N+]=[N-])OC2,-5%[8.59 µM],-18%[8.59 µM]
O=c1[nH]c2ccccc2n1CCCN1CCN(C(c2ccccc2)c2ccccc2)CC1,16µM*,?
COCC=CC1=CC2=CC(=O)C(C)(OC(=O)c3cnc4ccccc4n3)C(=O)C2=CN1CC(C)C (configuration not stated),7%[8.59 µM],7%[8.59 µM]
CCC(=O)OC1CCC2C3CCc4cc(O)ccc4C3CC[C@]12C (some centres not stated),0.001µM*,158µM*
O=C1CC[C@]2(O)[C@H]3Cc4ccc(O)c5c4[C@@]2(CCN3CC2CC2)[C@@H]1O5,6%[17.8 µM],-14%[17.8 µM]
COc1cccc([C@@H]2Oc3ccc(OC)cc3C[C@@H]2OC(=O)N[C@H]2CCCc3ccccc32)c1,3%[8.59 µM],-1%[8.59 µM]
NC(=O)Cc1ccccc1Oc1nccc(-c2c(-c3ccc(F)cc3)ncn2C2CCNCC2)n1,?,-30%
CCN1C(=S)NC(c2ccccc2)C(C(=O)OC)=C1C (configuration not stated),-2%[8.59 µM],6%[8.59 µM]
C=CCOC(=O)C(C(C)=O)[C@@H](NC(=O)OC)c1cccc(F)c1 (some centres not stated),12%[8.59 µM],-5%[8.59 µM]
c1ccc2c(c1)Sc1ccccc1N2C[C@@H]1CN2CCC1CC2,12%,3%
